Data as given in PubChem BioAssay (NCATS).
Inconclusive results are not listed. The source made the active and inactive calls. Unless noted, calls come from the whole dose curve; as a rule, active = well fitted curve in the direction sought with a large enough effect; inconclusive = small, poorly fitted or top-dose-only effect, or another doubt; inactive = no such curve, though single readings can be large; an effect the other way counts as inactive or inconclusive.

Key:
[1] = target: Lysosomal acid glucosylceramidase (Homo sapiens) (UniProt P04062); assay: Glucocerebrosidase-p2 (AID 348; in the data active = potency below about 10 µM; note: potency is the fitted concentration of half-maximal effect); details: purified GBA, blue fluorogenic substrate, 40 min
Chain of Lysosomal acid glucosylceramidase (Homo sapiens) (P04062 whole entry, looked up): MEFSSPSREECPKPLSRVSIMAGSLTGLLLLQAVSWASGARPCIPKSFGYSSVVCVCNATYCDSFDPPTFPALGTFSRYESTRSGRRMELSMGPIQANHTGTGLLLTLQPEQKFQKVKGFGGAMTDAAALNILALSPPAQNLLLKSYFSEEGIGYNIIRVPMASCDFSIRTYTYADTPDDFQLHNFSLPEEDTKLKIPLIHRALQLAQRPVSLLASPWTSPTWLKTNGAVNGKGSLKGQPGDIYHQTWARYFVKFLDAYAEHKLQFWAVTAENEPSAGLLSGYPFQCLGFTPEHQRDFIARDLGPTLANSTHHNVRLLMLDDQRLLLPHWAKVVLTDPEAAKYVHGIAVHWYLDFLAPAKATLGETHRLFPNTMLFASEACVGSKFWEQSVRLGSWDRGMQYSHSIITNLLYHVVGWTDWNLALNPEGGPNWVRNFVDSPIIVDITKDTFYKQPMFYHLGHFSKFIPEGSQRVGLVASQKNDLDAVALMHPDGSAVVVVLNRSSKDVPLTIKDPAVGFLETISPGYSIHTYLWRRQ
Procedure, shortened: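 Normal human glucocerebrosidase (0.2 nM) with blue fluorogenic substrate (80 uM final) in citrate/phosphate pH 5.9 with 10mM sodium taurocholate, 0.01% tween-20; 40 min RT, NaOH/glycine stop; fluorescence Ex 365/Em 440; AC50 from a titration from 0.6 nM upwards.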

[2] = AP1 Signaling Pathway (AID 357; active = well fitted curve in either direction with a large enough effect, not every such curve was filed as active;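 note: ME-180 reporter cells stimulated with EGF at its EC50 level; % is set by controls: 0 for no effect and ±100 for the full control effect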); details: ME-180 AP-1-bla reporter, EGF-induced, beta-lactamase ratio, 5 h; at 7.69 µM (top of the series) unless noted
Procedure, shortened: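 Modulation of EGF-driven AP-1 transcription was assessed with a beta-lactamase reporter in ME-180 cells. Compound and EC50 EGF were co-incubated 5 hours at 37 °C before 2.5-hour CCF4 loading at room temperature and dual-emission reading.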

[3] = target: Cytochrome P450 1A2 (Homo sapiens) (UniProt P05177); assay: p450-cyp1a2 (AID 410; calls by dose curve; note: potency is the fitted concentration of half-maximal effect); details: recombinant CYP1A2, luciferin-ME demethylation, luminescence; series mostly up to 57 µM
Chain of Cytochrome P450 1A2 (Homo sapiens) (P05177 whole entry, looked up): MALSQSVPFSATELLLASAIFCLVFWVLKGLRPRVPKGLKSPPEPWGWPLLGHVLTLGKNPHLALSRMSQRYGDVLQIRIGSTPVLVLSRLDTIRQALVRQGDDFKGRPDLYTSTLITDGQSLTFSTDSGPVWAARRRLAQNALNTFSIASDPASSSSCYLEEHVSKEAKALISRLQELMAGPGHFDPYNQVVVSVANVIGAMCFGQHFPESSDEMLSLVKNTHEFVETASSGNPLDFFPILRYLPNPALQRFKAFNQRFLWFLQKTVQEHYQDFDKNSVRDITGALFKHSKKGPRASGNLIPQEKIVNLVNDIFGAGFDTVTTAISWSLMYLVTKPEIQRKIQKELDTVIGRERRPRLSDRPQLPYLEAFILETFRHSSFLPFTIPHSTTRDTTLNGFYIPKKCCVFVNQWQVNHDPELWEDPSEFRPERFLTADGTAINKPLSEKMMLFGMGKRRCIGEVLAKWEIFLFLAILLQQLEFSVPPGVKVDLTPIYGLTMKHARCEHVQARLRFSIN
Procedure, shortened: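 Luminescent demethylation readout: Luciferin-ME (100uM, equal to Km) turned over by 20nM CYP1A2 for 60 min at room temperature after NADPH regeneration addition, following 10 min compound preincubation. Normalization used 57 uM furafylline as full inhibition.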

[4] = NFAT Signaling Pathway (AID 444; active = well fitted curve in either direction with a large enough effect, not every such curve was filed as active;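 note: carbachol stimulus at about its EC50 of 1 µM final; % is set by controls: 0 for no effect and ±100 for the full control effect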); details: Jurkat NFAT-bla M1, carbachol, beta-lactamase ratio, 5 h; at 7.69 µM (top of the series) unless noted
Procedure, shortened: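 Read-out: CCF4 FRET ratio (460 nm/530 nm) after 1 h RT dye loading, used for %activity and AC50 from titration series. Cells: Jurkat NFAT-β-lactamase/M1 line, treated with compound plus 1 uM carbachol for 5 h, 37 °C.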

[5] = Stat Signaling Pathway (AID 446; active = well fitted curve in either direction with a large enough effect, not every such curve was filed as active;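 note: ME-180 cervical cancer cells given 40 pM IL-6 alongside compound; SIE-controlled beta-lactamase reporter measured as 460/530 nm FRET emission ratio; % is set by controls: 0 for no effect and ±100 for the full control effect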); details: ME-180 (cervical carcinoma) SIE beta-lactamase reporter, IL-6 stimulated, 5 h; at 7.69 µM (top of the series) unless noted
Procedure, shortened: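 Normalization used AC90 stimulation (300 pM IL-6) and AC90 inhibition (125 nM pan-JAK inhibitor at 40 pM IL-6). The underlying signal is SIE-driven beta-lactamase in ME-180 cells after 5 h IL-6 exposure with compound.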

[6] = target: Glucocorticoid receptor (Homo sapiens) (UniProt P04150); assay: GR-EFC Redistribution (AID 451; calls by dose curve; note: potency is the fitted concentration of half-maximal effect); details: CHO-K1 GR-EFC translocation, beta-gal luminescence, 2 h
Chain of Glucocorticoid receptor (Homo sapiens) (P04150 whole entry, looked up, the tested form may be a part): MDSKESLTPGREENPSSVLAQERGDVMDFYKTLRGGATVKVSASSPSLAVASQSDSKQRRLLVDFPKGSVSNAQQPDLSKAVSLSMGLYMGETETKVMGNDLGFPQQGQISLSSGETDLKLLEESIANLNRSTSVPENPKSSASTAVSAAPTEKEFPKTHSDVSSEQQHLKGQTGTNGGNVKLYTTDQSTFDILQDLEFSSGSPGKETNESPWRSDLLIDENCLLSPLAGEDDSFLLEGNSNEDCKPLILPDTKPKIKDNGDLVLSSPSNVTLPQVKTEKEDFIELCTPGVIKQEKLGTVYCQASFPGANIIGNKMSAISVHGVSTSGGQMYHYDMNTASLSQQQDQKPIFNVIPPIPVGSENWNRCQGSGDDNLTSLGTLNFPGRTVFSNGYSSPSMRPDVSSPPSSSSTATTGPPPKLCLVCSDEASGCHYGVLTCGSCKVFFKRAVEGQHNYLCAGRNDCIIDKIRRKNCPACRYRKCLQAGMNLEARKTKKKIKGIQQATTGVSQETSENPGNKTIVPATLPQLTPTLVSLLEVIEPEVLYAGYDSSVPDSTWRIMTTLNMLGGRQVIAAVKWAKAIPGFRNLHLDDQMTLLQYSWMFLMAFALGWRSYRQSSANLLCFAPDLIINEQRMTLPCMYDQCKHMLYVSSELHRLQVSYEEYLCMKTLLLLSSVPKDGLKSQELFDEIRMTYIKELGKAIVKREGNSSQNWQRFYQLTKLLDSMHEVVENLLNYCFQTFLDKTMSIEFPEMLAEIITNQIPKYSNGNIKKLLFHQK
Procedure, shortened: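 Translocation of GR-ED fusion to nuclear EA restores b-gal, read by luminescence after 1 h room-temperature detection. Engineered CHO-K1 biosensor cells, 1,000/well, exposed 2 h at 37 C to titrations up to 46 uM final.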

[7] = target: Mitogen-activated protein kinase 10 (Mus musculus) (UniProt Q61831); assay: JNK3 AlphaScreen Assay (AID 530; active = well fitted curve in either direction with a large enough effect, not every such curve was filed as active;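 note: kinase came from lysate of stimulated human HepG2 cells; signal reports phosphorylation of biotinylated GST-cJun 1-79 at Ser73 with 10 µM ATP; % is set by controls: 0 for no effect and ±100 for the full control effect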); details: JNK3 lysate, c-Jun phosphorylation; series mostly up to 57.1 µM
Procedure, shortened: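 qHTS titrations with 15 min compound pre-incubation before adding ATP (10 uM final). Read-out: AlphaScreen of Ser73-phosphorylated biotin-GST-cJun using HepG2 lysate JNK3 activated by IL-1β and TNFα.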

[8] = target: 3',5'-cyclic-AMP phosphodiesterase 4B (Homo sapiens) (UniProt Q07343); assay: qHTS Assay for Inhibitors of PDE-IV (AID 607; active = well fitted activation curve with a large enough effect in the main read-out, with a control signal flat, not every such curve was filed as active; note: % of control where 0% means no effect); details: HEK293 ACTOne CNG channel cells, membrane potential fluorescence; series mostly up to 22.9 µM
Chain of 3',5'-cyclic-AMP phosphodiesterase 4B (Homo sapiens) (Q07343 whole entry, looked up): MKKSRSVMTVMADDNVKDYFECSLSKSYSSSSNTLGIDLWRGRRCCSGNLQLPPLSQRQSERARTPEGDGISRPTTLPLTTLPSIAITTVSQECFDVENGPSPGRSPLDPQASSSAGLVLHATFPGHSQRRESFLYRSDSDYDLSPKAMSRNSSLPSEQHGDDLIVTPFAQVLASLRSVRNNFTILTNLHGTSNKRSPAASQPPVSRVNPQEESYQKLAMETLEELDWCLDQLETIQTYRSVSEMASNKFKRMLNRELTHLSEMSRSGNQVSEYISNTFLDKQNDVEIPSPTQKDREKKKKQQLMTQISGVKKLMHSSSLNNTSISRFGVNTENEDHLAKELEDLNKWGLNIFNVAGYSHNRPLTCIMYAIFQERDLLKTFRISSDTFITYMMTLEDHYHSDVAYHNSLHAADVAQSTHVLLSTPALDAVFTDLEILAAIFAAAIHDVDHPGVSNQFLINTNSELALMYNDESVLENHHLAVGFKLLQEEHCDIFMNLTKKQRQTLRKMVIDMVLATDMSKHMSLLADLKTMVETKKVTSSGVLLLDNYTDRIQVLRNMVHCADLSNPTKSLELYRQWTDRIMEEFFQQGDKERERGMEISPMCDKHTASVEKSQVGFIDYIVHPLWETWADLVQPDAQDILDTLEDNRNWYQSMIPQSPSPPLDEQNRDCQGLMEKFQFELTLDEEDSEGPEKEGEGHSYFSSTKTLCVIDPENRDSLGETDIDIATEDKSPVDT
Procedure, shortened: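 HEK293 ACTOne cells with CNG channel (1000/well), endogenous PDE4; membrane potential dye, compounds up to 22.9 uM final. Fluorescence Ex 535/Em 590; RO 20-1724 (100 uM final) as reference.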

[9] = qHTS Assay for Lipid Storage Modulators (AID 1519; calls by dose curve); details: Drosophila S3 cells, BODIPY lipid droplet/cell ratio, laser cytometry, cells loaded with oleic acid; for activity change, negative = inhibition: at 57.5 µM (top of the series)
Procedure, shortened: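 Cells seeded at 5,000 per well were treated with compounds over a concentration series and loaded with oleic acid (400 uM, as added). Lipid droplet fluorescence (488 nm excitation, 500-530 nm channel) was read by laser-scanning cytometry and normalized to 20 uM Triacsin C.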

[10] = target: Dual specificity protein kinase CLK4 (Homo sapiens) (UniProt Q9HAZ1); assay: qHTS Assay for Inhibitors of CDC-like Kinase 4 (Kinase-Glo Assay) (AID 1770); details: recombinant Clk4, Kinase-Glo ATP depletion luminescence; series mostly up to 66.7 µM; note: nearly all actives have a fitted effect of over 65% in size; note: potency is the fitted concentration of half-maximal effect
Chain of Dual specificity protein kinase CLK4 (Homo sapiens) (Q9HAZ1 whole entry, looked up): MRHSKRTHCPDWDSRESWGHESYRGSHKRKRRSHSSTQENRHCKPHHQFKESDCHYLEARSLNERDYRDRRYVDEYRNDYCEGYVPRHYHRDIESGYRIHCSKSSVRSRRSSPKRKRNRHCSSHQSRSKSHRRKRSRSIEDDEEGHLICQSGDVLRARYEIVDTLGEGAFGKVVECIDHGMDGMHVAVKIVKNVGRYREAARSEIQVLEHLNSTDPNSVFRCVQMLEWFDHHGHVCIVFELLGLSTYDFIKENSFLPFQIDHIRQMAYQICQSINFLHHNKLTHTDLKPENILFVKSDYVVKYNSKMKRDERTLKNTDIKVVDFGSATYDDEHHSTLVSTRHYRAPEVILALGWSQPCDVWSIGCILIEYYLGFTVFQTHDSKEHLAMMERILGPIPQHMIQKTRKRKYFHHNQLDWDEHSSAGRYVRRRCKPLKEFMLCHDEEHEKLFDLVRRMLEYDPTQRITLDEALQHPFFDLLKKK
Procedure, shortened: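 25 nM Clk4 with 100 uM RS repeat peptide and 1 uM ATP (final) in Tris pH7.5, 10 mM MgCl2, 4.5 h at room temperature. Remaining ATP measured by Kinase-Glo luciferase luminescence.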

[11] = target: Dual specificity protein kinase CLK4 (Homo sapiens) (UniProt Q9HAZ1); assay: qHTS Assay for Inhibitors of CDC-like Kinase 4 (ADP-Glo Assay) (AID 1771); details: recombinant CLK4, ADP-Glo luminescence; series mostly up to 80 µM; note: nearly all actives have a fitted effect of over 70% in size; note: potency is the fitted concentration of half-maximal effect
Procedure, shortened: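 ADP production was read by ADP-Glo luminescence after residual ATP depletion, following 1 h room-temperature reaction of 25 nM Clk4, 1 uM ATP and 100 uM RS peptide with MgCl2, EGTA, DTT and Triton X-100.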

[12] = target: Dual specificity protein kinase CLK4 (Homo sapiens) (UniProt Q9HAZ1); assay: qHTS Assay for Inhibitors of CDC-like Kinase 4 (ADP-FP Assay) (AID 1795); details: Transcreener ADP fluorescence polarization; series mostly up to 50 µM; note: nearly all actives have a fitted effect of over 60% in size; note: potency is the fitted concentration of half-maximal effect
Procedure, shortened: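 Recombinant Clk4 (6.25 nM) phosphorylated 100 uM RS repeat peptide with 1 uM ATP in 25 mM Tris pH 7.5, 10 mM MgCl2, 0.5 mM EGTA, 2.5 mM DTT, 0.01% Triton X-100 for 1 h. ADP was detected by Transcreener ADP2 competitive fluorescence polarization after 30 min at room temperature.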

[13] = target: Ubiquitin carboxyl-terminal hydrolase 1 (Homo sapiens) (UniProt O94782); assay: Inhibitors of USP1/UAF1: Pilot qHTS (AID 504865); details: purified USP1/UAF1, Ub-rhodamine cleavage fluorescence; series mostly up to 54.9 µM;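 note: rhodamine fluorescence freed from ubiquitin-rhodamine substrate followed over time; top concentration of the series differs between compounds; % is set by controls: 0 for no effect and ±100 for the full control effect; nearly all actives have a fitted effect of over 35% in size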
Chain of Ubiquitin carboxyl-terminal hydrolase 1 (Homo sapiens) (O94782 whole entry, looked up): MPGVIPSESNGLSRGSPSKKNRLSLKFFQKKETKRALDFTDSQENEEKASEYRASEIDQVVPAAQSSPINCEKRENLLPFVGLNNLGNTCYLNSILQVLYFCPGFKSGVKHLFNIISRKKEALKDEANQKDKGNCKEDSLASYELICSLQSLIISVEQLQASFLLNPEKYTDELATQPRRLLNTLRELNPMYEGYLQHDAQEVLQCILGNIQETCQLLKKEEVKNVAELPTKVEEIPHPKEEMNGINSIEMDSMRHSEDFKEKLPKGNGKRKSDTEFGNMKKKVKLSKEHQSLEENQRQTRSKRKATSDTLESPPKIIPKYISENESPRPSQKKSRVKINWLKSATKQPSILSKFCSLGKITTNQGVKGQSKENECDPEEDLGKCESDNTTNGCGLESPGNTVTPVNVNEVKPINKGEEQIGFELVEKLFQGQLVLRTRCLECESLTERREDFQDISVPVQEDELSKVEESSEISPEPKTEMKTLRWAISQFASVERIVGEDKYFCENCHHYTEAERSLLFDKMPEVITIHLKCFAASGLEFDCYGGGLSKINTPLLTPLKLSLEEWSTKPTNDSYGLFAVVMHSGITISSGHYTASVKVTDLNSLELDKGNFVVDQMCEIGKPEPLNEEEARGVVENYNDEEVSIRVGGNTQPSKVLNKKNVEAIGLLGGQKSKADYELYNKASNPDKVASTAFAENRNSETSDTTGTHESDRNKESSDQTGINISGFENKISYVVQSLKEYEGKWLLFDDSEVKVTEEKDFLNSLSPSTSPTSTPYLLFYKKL
Procedure, shortened: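 USP1/UAF1 complex at 1 nM preincubated 15 min at room temperature with compound, then Ub-Rho substrate added at 150 nM final. Fluorescence (480/540 nm) read kinetically in 50 mM HEPES pH 7.8, 0.5 mM EDTA, 1 mM TCEP, 0.1 mg/ml BSA, 0.01% Tween-20.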

[14] = Primary qHTS for small molecule stabilizers of the endoplasmic reticulum resident proteome: Secreted ER Calcium Modulated Protein (SERCaMP) assay (AID 1508630); details: SH-SY5Y GLuc-SERCaMP (Gaussia luciferase released on ER calcium loss) secretion, thapsigargin, luminescence; series mostly up to 38.4 µM; note: % is set by controls: 0 for no effect and ±100 for the full control effect
Procedure, shortened: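 The SH-SY5Y reporter protocol was run at 3 concentrations up to 38.3 uM (primary) or 11 concentrations (follow-up): 16 h compound, 100 nM thapsigargin for 4 h, then extracellular luciferase luminescence.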

[15] = target: Glucocorticoid receptor (Homo sapiens) (UniProt P04150); assay: GR-GFP Redistribution (AID 450;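 active = compounds whose dose series gives a full or clear partial fitted curve of increased nuclear translocation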; note: potency is the fitted concentration of half-maximal effect); details: U2OS GR-GFP nuclear translocation, laser cytometry, 2 h
[16] = measured here: cell count channel max response
[17] = measured here: lipid channel max response

O=c1c(-c2ccc(F)cc2)nc2cnc(Oc3cccc(Cl)c3)nc2n1C1CC1
-8.94%: max response [9, 16]
inactive: Potency [1] > 11.4 µM | activity change, negative = inhibition [2] 25.5% | activity change, negative = inhibition [4] 16.4% | activity, negative = inhibition [5] -8.35% | Potency [6] > 46 µM | outcome [7] | Potency [8] | activity change, negative = inhibition [9] 0.37% | Potency [10] | Potency [11] | Potency [12] | Potency [13] | Potency [14]
-12.9%: max response [9, 17]
active: Potency [3] 0.316 µM

O=c1cnc2cnc(N3CCOCC3)nc2n1CCc1ccccc1
3.8%: max response [9, 17]
1.44%: max response [9, 16]
active: Potency [3] 3.16 µM | Potency [10] 7.08 µM | Potency [11] 7.94 µM | Potency [12] 8.91 µM
inactive: Potency [1] > 11.4 µM | activity change, negative = inhibition [2] -4.12% | activity change, negative = inhibition [4] -13.2% | activity, negative = inhibition [5] -10.2% | Potency [15] > 9.22 µM | outcome [7] | activity change, negative = inhibition [9] 3.67% | Potency [13] | Potency [14]

COc1cccc(Nc2ncc3nc(-c4ccc(F)cc4)c(=O)n(C)c3n2)c1
25.1%: max response [9, 17]
active: Potency [3] 3.16 µM
inactive: Potency [1] > 11.4 µM | activity change, negative = inhibition [2] -6.29% | activity change, negative = inhibition [4] -16.4% | activity, negative = inhibition [5] -6.63% | Potency [15] > 9.22 µM | outcome [7] | Potency [8] | activity change, negative = inhibition [9] 5.16% | Potency [10] | Potency [11] | Potency [12] | Potency [13] | Potency [14]
19%: max response [9, 16]

CN(C)c1ncc2nc(-c3ccc(F)cc3)c(=O)n(C[C@H]3CCCO3)c2n1
6.86%: max response [9, 17]
12.6%: max response [9, 16]
inactive: Potency [1] > 11.4 µM | activity change, negative = inhibition [2] 26.6% | activity change, negative = inhibition [4] 26.7% | Potency [15] > 9.22 µM | outcome [7] | Potency [8] | activity change, negative = inhibition [9] -2.2% | Potency [10] | Potency [11] | Potency [12] | Potency [13] | Potency [14]
active: Potency [3] 2.51 µM

Cc1noc(C)c1-c1ccc2ncnc(N(C)C)c2c1
inactive: Potency [1] > 11.4 µM | activity change, negative = inhibition [2] -2.75% | activity, negative = inhibition [5] -14.9% | Potency [15] > 46 µM | Potency [6] > 46 µM | outcome [7] | Potency [8] | activity change, negative = inhibition [9] 3.59% | Potency [13] | Potency [14]
active: Potency [3] 0.631 µM | Potency [10] 7.08 µM | Potency [11] 4.47 µM | Potency [12] 2 µM
20.5%: max response [9, 17]
19%: max response [9, 16]

O=c1c(CCc2ccccc2)nc2cnc(N3CCOCC3)nc2n1Cc1cccs1
7.22%: max response [9, 16]
inactive: Potency [1] > 11.4 µM | activity change, negative = inhibition [2] -2.34% | activity change, negative = inhibition [4] -3.56% | activity, negative = inhibition [5] 2.46% | Potency [15] > 9.22 µM | Potency [6] > 46 µM | outcome [7] | activity change, negative = inhibition [9] 8.99% | Potency [10] | Potency [11] | Potency [12] | Potency [13] | Potency [14]
18.4%: max response [9, 17]
